Measurements published in PubChem BioAssay (Tox21).
Results filed as inconclusive are left out. Activity calls are given as the source filed them. Unless noted, calls follow the shape of the full dose curve.

How the values were obtained:
[1] = Nuclear factor erythroid 2-related factor 2/antioxidant responsive element (Nrf2/ARE) small molecule agonists: qHTS cell viability counter screen in human keratinocytes (AID 1919968; active = well fitted curve in the direction sought with a large enough effect in the repeat runs; an effect the other way counts as inactive or inconclusive; also: nearly all actives have a fitted effect of over 55% in size)
Summary of the method: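 Seed 1,500 KeratinoSens cells per well, then incubate 5 h at 37 C/5% CO2. Add compounds in DMSO and incubate 23 h. Add CellTiter-Fluor, wait 1 h and read fluorescence.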

[2] = Nuclear factor erythroid 2-related factor 2/antioxidant responsive element (Nrf2/ARE) small molecule agonists: luciferase reporter gene qHTS assay in human keratinocytes (AID 1919969); also: nearly all actives have a fitted effect of over 35% in size; also: potency is read from the fitted curve at half-maximal effect
[3] = molecular target: Gonadotropin-releasing hormone receptor (Homo sapiens) (UniProt P30968); experiment: Human gonadotropin-releasing hormone receptor (GnRHR) small molecule agonists, calcium flux assay in GnRHR-HEK293 cells (AID 1920063); also: nearly all actives have a fitted effect of over 35% in size
Sequence of Gonadotropin-releasing hormone receptor (Homo sapiens) (P30968 whole entry, looked up): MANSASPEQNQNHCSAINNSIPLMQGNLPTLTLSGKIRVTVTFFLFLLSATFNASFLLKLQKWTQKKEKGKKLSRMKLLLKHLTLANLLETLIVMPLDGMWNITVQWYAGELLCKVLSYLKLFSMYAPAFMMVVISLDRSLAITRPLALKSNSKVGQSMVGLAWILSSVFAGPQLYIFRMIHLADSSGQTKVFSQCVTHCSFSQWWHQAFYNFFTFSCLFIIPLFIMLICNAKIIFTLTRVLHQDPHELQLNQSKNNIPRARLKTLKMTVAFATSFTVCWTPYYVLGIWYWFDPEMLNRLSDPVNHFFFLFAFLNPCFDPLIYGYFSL
Summary of the method: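 Cells: HEK293 stably expressing human GnRHR. Steps: overnight (18 h) culture, 1 h calcium dye loading at 37 C, compound addition, kinetic fluorescence read at 480/540 nm. Each compound tested at 15 concentrations in triplicate.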

[4] = molecular target: KiSS-1 receptor (Homo sapiens) (UniProt Q969F8); experiment: Human kisspeptin (KISS1R) small molecule agonists, calcium flux assay in KISS1R-HEK293 cells (AID 1920064; active = well fitted curve in the direction sought with a large enough effect in the repeat runs; an effect the other way counts as inactive or inconclusive)
Sequence of KiSS-1 receptor (Homo sapiens) (Q969F8 whole entry, looked up): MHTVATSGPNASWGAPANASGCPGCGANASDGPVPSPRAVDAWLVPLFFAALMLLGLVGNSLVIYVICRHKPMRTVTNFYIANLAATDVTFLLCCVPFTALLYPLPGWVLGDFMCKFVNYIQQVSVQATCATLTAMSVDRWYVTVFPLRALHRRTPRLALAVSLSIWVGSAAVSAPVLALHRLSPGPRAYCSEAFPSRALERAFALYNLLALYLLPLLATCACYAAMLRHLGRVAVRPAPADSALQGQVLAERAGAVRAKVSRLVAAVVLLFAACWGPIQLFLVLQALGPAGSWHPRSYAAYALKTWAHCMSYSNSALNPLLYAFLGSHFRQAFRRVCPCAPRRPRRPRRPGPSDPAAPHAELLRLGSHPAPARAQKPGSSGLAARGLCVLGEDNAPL
Summary of the method: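 Cells plated and incubated 18 h; dye added, 1 h at 37 C; compounds in DMSO pinned in; signal read at 480/540 nm every second for 3 min. Each compound tested at 15 concentrations in triplicate.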

[5] = p53 small molecule agonists, cell-based qHTS assay with human liver microsomes: qHTS cell viability counter screen (AID 1963579); also: nearly all actives have a fitted effect of over 45% in size; also: potency is read from the fitted curve at half-maximal effect
Summary of the method: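 Seed p53RE-bla cells at 4,000 per well; incubate 5 h at 37 C; add compound, human liver microsomes and NADPH; incubate 16 h at 37 C; add CellTiter-Glo; after 30 min at room temperature, read luminescence.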

[6] = p53 small molecule agonists, cell-based qHTS assay with rat liver microsomes: qHTS cell viability counter screen (AID 1963580); also: nearly all actives have a fitted effect of over 45% in size
Summary of the method: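 HCT-116 p53RE-bla, 4,000 cells/well, 5 h pre-incubation; cpd + rat liver microsomes 0.5 mg/mL + NADPH 0.5 mg/mL (final); 16 h, 37 C; CellTiter-Glo, 30 min RT; luminescence.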

[7] = molecular target: 5-hydroxytryptamine receptor 2A (Homo sapiens) (UniProt P28223); experiment: 5-hydroxytryptamine receptor 2A (HTR2A) small molecule antagonists, cell-based qHTS assay (AID 1963586); also: nearly all actives have a fitted effect of over 45% in size
Sequence of 5-hydroxytryptamine receptor 2A (Homo sapiens) (P28223 whole entry, looked up): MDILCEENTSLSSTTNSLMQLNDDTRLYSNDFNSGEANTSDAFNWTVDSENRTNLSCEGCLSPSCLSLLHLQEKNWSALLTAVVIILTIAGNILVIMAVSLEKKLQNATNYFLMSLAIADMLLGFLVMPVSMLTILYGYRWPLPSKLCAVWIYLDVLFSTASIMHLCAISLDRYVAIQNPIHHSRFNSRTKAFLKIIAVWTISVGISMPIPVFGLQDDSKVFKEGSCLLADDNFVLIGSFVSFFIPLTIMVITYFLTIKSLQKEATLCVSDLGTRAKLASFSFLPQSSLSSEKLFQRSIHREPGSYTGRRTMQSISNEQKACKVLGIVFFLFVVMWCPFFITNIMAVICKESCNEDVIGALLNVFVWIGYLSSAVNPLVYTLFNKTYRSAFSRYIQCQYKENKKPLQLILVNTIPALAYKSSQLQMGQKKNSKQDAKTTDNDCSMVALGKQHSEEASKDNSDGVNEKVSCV
Summary of the method: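 Antagonist-mode intracellular calcium assay: DOI (4 nM) added after 5 min compound pre-incubation at room temperature to dye-loaded HTR2A-CHO cells. Fluorescence followed for 3 min, sampled every second.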

[8] = molecular target: 5-hydroxytryptamine receptor 2A (Homo sapiens) (UniProt P28223); experiment: 5-hydroxytryptamine receptor 2A (HTR2A) small molecule agonists, cell-based qHTS assay (AID 1963587); also: nearly all actives have a fitted effect of over 30% in size
Summary of the method: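 Kinetic calcium-flux fluorescence (2 min, 1 sec intervals) after compound addition in agonist mode. HTR2A-CHO cells were cultured 18 h, then dye-loaded 1 h at 37 C.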

[9] = molecular target: Muscarinic acetylcholine receptor M1 (Homo sapiens) (UniProt P11229); experiment: Cholinergic receptor muscarinic 1 (CHRM1) small molecule antagonists, cell-based qHTS assay (AID 1963588); also: nearly all actives have a fitted effect of over 40% in size
Sequence of Muscarinic acetylcholine receptor M1 (Homo sapiens) (P11229 whole entry, looked up): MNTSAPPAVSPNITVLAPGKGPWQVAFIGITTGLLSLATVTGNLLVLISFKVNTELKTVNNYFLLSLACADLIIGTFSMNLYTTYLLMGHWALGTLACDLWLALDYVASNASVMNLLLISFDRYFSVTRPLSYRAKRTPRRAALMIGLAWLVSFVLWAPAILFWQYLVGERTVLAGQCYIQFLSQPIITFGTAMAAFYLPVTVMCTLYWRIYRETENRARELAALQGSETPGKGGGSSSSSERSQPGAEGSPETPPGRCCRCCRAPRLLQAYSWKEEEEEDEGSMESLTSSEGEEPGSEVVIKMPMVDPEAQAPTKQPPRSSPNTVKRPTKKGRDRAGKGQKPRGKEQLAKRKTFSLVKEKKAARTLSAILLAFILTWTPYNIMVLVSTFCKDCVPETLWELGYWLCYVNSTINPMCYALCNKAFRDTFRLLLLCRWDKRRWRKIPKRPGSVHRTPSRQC
Summary of the method: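 CHRM1-CHO calcium-flux assay, antagonist mode. Cells were seeded 18 h, dye-loaded 1 h at 37 C and given compound for 5 min at RT, then acetylcholine was added at 50nM. FDSS fluorescence was read 3 min; 15 concentrations, three runs.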

[10] = cAMP Responsive Elements (CRE) small molecule agonists, cell-based qHTS assay (AID 1963590)
Summary of the method: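 Agonist mode qHTS in CRE-bla HEK 293T cells: compounds dosed from DMSO for 3 h at 37 C/5% CO2, followed by LiveBLAzer B/G FRET substrate for 2 h at room temperature.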

[11] = cAMP Responsive Elements (CRE) small molecule antagonists, cell-based qHTS assay (AID 1963591; active = well fitted inhibition curve with a large enough effect in the signal ratio in the repeat runs, not every such curve was filed as active; the % refers to the signal ratio)
Summary of the method: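 Antagonist mode: test compounds are co-incubated with the adenylyl cyclase activator NKH477 (0.25 uM final) on CRE-bla HEK293T cells for 3 h at 37 °C, followed by LiveBLAzer substrate loading.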

[12] = molecular target: Beta-2 adrenergic receptor (Homo sapiens) (UniProt P07550); experiment: Adrenergic beta2 receptor (ADRB2) small molecule antagonists, cell-based qHTS assay (AID 1963592); also: series mostly up to about 92 µM; nearly all actives have a fitted effect of over 50% in size
Sequence of Beta-2 adrenergic receptor (Homo sapiens) (P07550 whole entry, looked up): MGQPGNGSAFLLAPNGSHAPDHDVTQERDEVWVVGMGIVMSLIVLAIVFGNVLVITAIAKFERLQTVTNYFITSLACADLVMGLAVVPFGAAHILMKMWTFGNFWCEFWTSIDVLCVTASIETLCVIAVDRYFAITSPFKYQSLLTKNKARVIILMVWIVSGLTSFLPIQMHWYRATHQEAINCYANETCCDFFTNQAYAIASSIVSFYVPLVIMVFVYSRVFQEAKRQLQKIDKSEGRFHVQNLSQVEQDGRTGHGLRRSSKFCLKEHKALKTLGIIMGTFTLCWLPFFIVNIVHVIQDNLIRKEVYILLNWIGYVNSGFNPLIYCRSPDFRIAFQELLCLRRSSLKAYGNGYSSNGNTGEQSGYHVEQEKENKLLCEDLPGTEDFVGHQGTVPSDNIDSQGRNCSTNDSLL
Summary of the method: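 Cells (CHO, stable ADRB2 overexpression) incubated 18-20hr at 37C; compounds added from DMSO; agonist mix (1nM isoproterenol, 100uM IBMX, 25uM Ro-20-1724) added; 0.5hr RT; d2-cAMP and anti-cAMP-cryptate added; 1hr RT; 665/615 nm read.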

[13] = molecular target: D(2) dopamine receptor (Homo sapiens) (UniProt P14416); experiment: Dopamine D2 receptor (DRD2) small molecule agonists, cell-based qHTS assay (AID 1963594); also: nearly all actives have a fitted effect of over 35% in size
Sequence of D(2) dopamine receptor (Homo sapiens) (P14416 whole entry, looked up): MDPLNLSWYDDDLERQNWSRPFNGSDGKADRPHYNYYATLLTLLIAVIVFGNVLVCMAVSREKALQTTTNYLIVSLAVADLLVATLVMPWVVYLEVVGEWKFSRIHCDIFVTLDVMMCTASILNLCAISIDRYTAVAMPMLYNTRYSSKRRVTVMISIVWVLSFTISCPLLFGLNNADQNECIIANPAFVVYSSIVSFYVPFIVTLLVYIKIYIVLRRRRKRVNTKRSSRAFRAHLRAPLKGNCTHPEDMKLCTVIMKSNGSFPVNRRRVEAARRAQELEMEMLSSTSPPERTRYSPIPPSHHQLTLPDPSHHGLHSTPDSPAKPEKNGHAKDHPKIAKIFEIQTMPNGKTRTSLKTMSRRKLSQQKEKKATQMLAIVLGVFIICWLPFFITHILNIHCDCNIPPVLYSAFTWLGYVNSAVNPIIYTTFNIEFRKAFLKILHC
Summary of the method: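 cAMP accumulation in DRD2-HEK293 cells measured by HTRF after 1 h detection; compounds added 10 min before NKH477 (200nM […]) forskolin-analogue stimulation, 30 min at room temperature, with Ro20-1724 present at 0.1 mM final.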

[14] = molecular target: D(2) dopamine receptor (Homo sapiens) (UniProt P14416); experiment: Dopamine D2 receptor (DRD2) small molecule antagonists, cell-based qHTS assay (AID 1963595; active = well fitted inhibition curve with a large enough effect in the signal ratio in the repeat runs, with a control signal flat; the % refers to the signal ratio)
Summary of the method: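 HTRF cAMP read-out at 665 and 620 nm emission (340 nm excitation). Antagonist mode: compounds were tested against 12 nM quinpirole in DRD2-HEK293 cells, with 200 nM NKH477 raising cAMP and 0.1 mM Ro20-1724 blocking its breakdown.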

[15] = p53 small molecule agonists, cell-based qHTS assay with human liver microsomes (AID 1963577)
Summary of the method: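 Cells carrying a p53-responsive bla reporter were rested 5 h (37 C, 5% CO2) before compound transfer. Human liver microsomes plus NADPH, 0.5 mg/mL final apiece, supplied metabolism during the 16 h 37 C exposure.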

[16] = p53 small molecule agonists, cell-based qHTS assay with rat liver microsomes (AID 1963578)
Summary of the method: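 Fluorescence from a beta-lactamase reporter under a p53 response element was measured after cells had been incubated 16 h at 37 C with test compound and rat liver microsomes plus NADPH (0.5 mg/mL final each).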

[17] = p53 small molecule agonists, cell-based qHTS assay: qHTS cell viability counter screen (AID 1963581); also: nearly all actives have a fitted effect of over 45% in size
Summary of the method: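 Cells: HCT-116 with p53 response element-driven beta-lactamase. Treatment: 16 h, 37 C, compounds in DMSO. Read: CellTiter-Glo luminescence after 30 min RT.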

[18] = p53 small molecule agonists, cell-based qHTS assay (AID 1963582; active = well fitted activation curve with a large enough effect in the signal ratio in the repeat runs, not every such curve was filed as active; the % refers to the signal ratio)
Summary of the method: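 Quantitative HTS in p53RE-bla cells: after a 5 h settling period, compounds delivered in DMSO were left on cells for 16 h at 37 C, and reporter induction was measured as fluorescence following 2 h substrate loading.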

[19] = molecular target: Muscarinic acetylcholine receptor M1 (Homo sapiens) (UniProt P11229); experiment: Cholinergic receptor muscarinic 1 (CHRM1) small molecule agonists, cell-based qHTS assay (AID 1963589); also: nearly all actives have a fitted effect of over 35% in size
Summary of the method: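 Agonist-mode qHTS in CHO cells stably carrying human muscarinic M1. Intracellular calcium is tracked by fluorescence every second after compound transfer; each compound runs at 15 concentrations in three independent runs.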

[20] = molecular target: Beta-2 adrenergic receptor (Homo sapiens) (UniProt P07550); experiment: Adrenergic beta2 receptor (ADRB2) small molecule agonists, cell-based qHTS assay (AID 1963593);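 also: CHO cells stably overexpressing human ADRB2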
Summary of the method: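 CHO cells stably over-expressing ADRB2 were plated overnight at 37C, then dosed with compounds plus a stimulation mix containing 100uM IBMX and 25uM Ro-20-1724 for 0.5hr at room temperature. cAMP was measured by HTRF competition, 1hr.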

Measured: Potency

O=CCCc1ccccc1
inactive: [1] | [2] | [3] | [4] | [5] | [6] | [7] | [8] | [9] | [10] | [11] | [12] | [13] | [14]

Nc1nc(N)nc(-c2cc(Cl)ccc2Cl)n1
inactive: [1] | [2] | [3] | [4] | [15] | [16] | [5] | [6] | [17] | [18] | [10] | [11] | [12] | [14]

CC1CCc2cc(F)cc3c(=O)c(C(=O)O)cn1c23 (stereo unspecified)
inactive: [1] | [2] | [3] | [4] | [15] | [16] | [5] | [6] | [17] | [18] | [7] | [8] | [9] | [19] | [11] | [12] | [20] | [13]

CC(C)NCC(O)c1ccc(NS(C)(=O)=O)cc1 (stereo unspecified)
inactive: [1] | [2] | [3] | [4] | [15] | [16] | [5] | [6] | [17] | [18] | [10] | [11] | [13] | [14]

C[N+](C)(C)CCCCCCCCCC[N+](C)(C)C
inactive: [1] | [2] | [3] | [4] | [15] | [16] | [5] | [6] | [17] | [18] | [7] | [8] | [9] | [19] | [10] | [11] | [12] | [13] | [14]

O=C1C(=O)c2ccccc2C(O)=C1C1CCC(c2ccc(Cl)cc2)CC1 (stereo unspecified)
inactive: [1] | [3] | [4] | [15] | [16] | [5] | [6] | [17] | [7] | [8] | [9] | [19] | [10] | [12] | [13] | [14]
active: [2] 13.3 µM

CCC(CC)C(=O)O
inactive: [1] | [2] | [3] | [4] | [15] | [16] | [5] | [6] | [17] | [18] | [7] | [8] | [9] | [19] | [10] | [12] | [14]

CS(=O)(=O)c1ccc(-c2cn3ccccc3n2)cc1
inactive: [1] | [3] | [4] | [15] | [16] | [6] | [17] | [18] | [7] | [8] | [9] | [19] | [10] | [11] | [13] | [14]
active: [2] 33.5 µM | [5] 17.8 µM
